Results: PubChem BioAssay (NCATS)
Records with an inconclusive call do not appear. Entries that show only a call come without a potency. Activity calls are given as the source filed them. Calls come from the whole dose curve; as a rule, active = well fitted cell-killing curve with a large enough effect; inconclusive = small, poorly fitted or top-dose-only effect, or effect the other way; inactive = no such curve, though single readings can be large or run the other way.

Key:
[1] = Quantitative High-Throughput drug screen in 47 multiple myeloma cell lines against the NCATS MIPE library collection: FR4_PLB cell viability assay (AID 1918924; note: nearly all actives have a fitted effect of over 35% in size); conditions: FR4_PLB myeloma cells viability, CellTiter-Glo ATP, 48 h; series mostly up to 45.8 µM
Summary of the method: (§1)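 Primary qHTS used for cherry-picking: cells at 500/well, library compounds for 48 h (37C, 5% CO2), luminescent ATP assay.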

[2] = Quantitative High-Throughput drug screen in 47 multiple myeloma cell lines against the NCATS MIPE library collection: Delta47_JCRB cell viability assay (AID 1918925; note: nearly all actives have a fitted effect of over 45% in size); conditions: Delta47 myeloma viability, CellTiter-Glo ATP, 48 h; series mostly up to 45.8 µM
Summary of the method: (§2)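 Myeloma cell lines, 500 cells per well, exposed to MIPE 4.0 library compounds for 48 h at 37C, 5% CO2. Viability from ATP by CellTiter-Glo luminescence; normalised to DMSO (100%) and media-only (0%) wells.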

[3] = Quantitative High-Throughput drug screen in 47 multiple myeloma cell lines against the NCATS MIPE library collection: EJM_DSMZ cell viability assay (AID 1918926; note: nearly all actives have a fitted effect of over 30% in size); conditions: EJM myeloma cell viability, CellTiter-Glo ATP, 48 h; series mostly up to 45.8 µM
Summary of the method: as §2

[4] = Quantitative High-Throughput drug screen in 47 multiple myeloma cell lines against the NCATS MIPE library collection: ARP1_JJKsccF8 cell viability assay (AID 1918928; note: nearly all actives have a fitted effect of over 40% in size); conditions: ARP1 myeloma cells viability, CellTiter-Glo ATP, 48 h; series mostly up to 45.8 µM
Summary of the method: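 Myeloma cells, 500 per well, were exposed to MIPE 4.0 drugs by pin transfer for 48 h at 37 °C, 5% CO2. Viability was read as ATP luminescence with CellTiter-Glo, normalised to DMSO-only (100%) and medium-only (0%) wells.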

[5] = Quantitative High-Throughput drug screen in 47 multiple myeloma cell lines against the NCATS MIPE library collection: AMO1_DSMZ cell viability assay (AID 1918927; note: nearly all actives have a fitted effect of over 30% in size); conditions: AMO1 myeloma cells viability, CellTiter-Glo ATP luminescence, 48 h; series mostly up to 45.8 µM
Summary of the method: as §2

[6] = Quantitative High-Throughput drug screen in 47 multiple myeloma cell lines against the NCATS MIPE library collection: ARD_JJKsccE7 cell viability assay (AID 1918929); conditions: ARD myeloma cell line viability, CellTiter-Glo, 48 h; series mostly up to 45.8 µM
Summary of the method: as §2

[7] = Quantitative High-Throughput drug screen in 47 multiple myeloma cell lines against the NCATS MIPE library collection: Karpas620_DSMZ cell viability assay (AID 1918959); conditions: Karpas620 myeloma viability, CellTiter-Glo ATP luminescence, 48 h; series mostly up to 45.8 µM; note: nearly all actives have a fitted effect of over 30% in size
Summary of the method: as §1
Potency is the fitted concentration of half-maximal effect.

SMILES	Potency [1]	Potency [2]	Potency [3]	Potency [4]	Potency [5]	Potency [6]	Potency [7]
CC=CC[C@@H](C)C(=O)[C@H]1C(=O)N[C@@H](C(C)C)C(=O)N(C)CC(=O)N(C)[C@@H](CC(C)C)C(=O)N[C@@H](C(C)C)C(=O)N(C)[C@@H](CC(C)C)C(=O)N[C@@H](C)C(=O)N[C@H](C)C(=O)N(C)[C@@H](CC(C)C)C(=O)N(C)[C@@H](CC(C)C)C(=O)N(C)[C@@H](C(C)C)C(=O)N1C	23.5 µM (active)	23.5 µM (active)	inactive	18.7 µM (active)			
NS(=O)(=O)c1cccc2c1C(=O)c1cccc(O)c1C2=O	0.935 µM (active)	0.418 µM (active)	0.935 µM (active)	0.332 µM (active)	0.166 µM (active)	0.264 µM (active)	0.148 µM (active)
OC[C@H]1O[C@@H](Oc2cc(O)cc(C=Cc3ccc(O)cc3)c2)[C@H](O)[C@@H](O)[C@H]1O	inactive		4.69 µM (active)		inactive		inactive
C[N+]1(C)[C@@H]2CC(OC(=O)[C@H](CO)c3ccccc3)C[C@H]1[C@H]1O[C@@H]12 (some centres undefined)	inactive	inactive	inactive		inactive		inactive
N#CC(=C(N)Sc1ccccc1N)C(C#N)=C(N)Sc1ccccc1N	7.43 µM (active)	16.6 µM (active)	10.5 µM (active)		18.7 µM (active)	20.9 µM (active)	16.6 µM (active)
CCCCCCCCCCCC1=C(O)C(=O)C=C(O)C1=O	20.9 µM (active)	3.32 µM (active)		11.8 µM (active)	3.32 µM (active)	1.66 µM (active)	0.264 µM (active)
NC1CCC(Nc2nc(Nc3ccc(C(=O)N4CCCCC4)cc3)c3ncn(-c4cccc(F)c4)c3n2)CC1 (centres undefined)	inactive		inactive	inactive	inactive		inactive
O=C(OCC#CCSc1nnc(-c2cccc3ccccc23)o1)c1cc2ccccc2s1	inactive	inactive	23.5 µM (active)			inactive	inactive
NS(=O)(=O)c1ccc(NC2=CC(=O)c3ccccc3C2=O)cc1	2.96 µM (active)	18.7 µM (active)	inactive	2.64 µM (active)	0.59 µM (active)	2.64 µM (active)	1.66 µM (active)
CO[C@H]1C=CC=C(C)C(=O)NC2=CC(=O)C(NCCN(C)C)=C(C[C@@H](C)C[C@H](OC)[C@@H](O)[C@@H](C)C=C(C)[C@@H]1OC(N)=O)C2=O	0.166 µM (active)	0.0469 µM (active)	1.48 µM (active)	0.0118 µM (active)	0.0469 µM (active)	0.001 µM (active)	0.296 µM (active)
C[N+](C)(C)CC(=O)O	inactive		inactive			inactive	
C[C@@H]1CCN(C(=O)CC#N)C[C@H]1N(C)c1ncnc2[nH]ccc12	inactive	inactive	inactive	inactive			inactive
C[C@]12CC[C@@H]3c4ccc(O)cc4CC[C@H]3[C@H]1C[C@@H](O)[C@H]2O	inactive	2.64 µM (active)		9.35 µM (active)	18.7 µM (active)	inactive	18.7 µM (active)
CON=C(C(=O)N[C@@H]1C(=O)N2C(C(=O)OCOC(=O)C(C)(C)C)=C(C=Cc3scnc3C)CS[C@H]12)c1csc(N)n1	inactive	inactive	inactive	inactive	inactive		16.6 µM (active)
COC(=O)N[C@H](C(=O)N1CCC[C@@H]1c1ncc(-c2ccc(-c3ccc(-c4cnc([C@@H]5CCCN5C(=O)[C@@H](NC(=O)OC)C(C)C)[nH]4)cc3)cc2)[nH]1)C(C)C	23.5 µM (active)	20.9 µM (active)				23.5 µM (active)	16.6 µM (active)
NC[C@@H]1O[C@@H](O[C@H]2[C@@H](O)[C@H](O[C@@H]3[C@@H](O)[C@@H](N)C[C@H](N)[C@H]3O[C@H]3O[C@H](CN)[C@@H](O)[C@@H](O)[C@H]3N)O[C@H]2CO)[C@H](N)[C@@H](O)[C@@H]1O	inactive	inactive	inactive	inactive	inactive	inactive	inactive
Cc1c(O)cccc1C(=O)N[C@@H](CSc1ccccc1)[C@H](O)CN1C[C@H]2CCCC[C@@H]2C[C@@H]1C(=O)NC(C)(C)C	26.4 µM (active)	20.9 µM (active)	23.5 µM (active)	23.5 µM (active)	16.6 µM (active)	16.6 µM (active)	14.8 µM (active)
CCN(CC)CCOc1ccc(C(=C(Cl)c2ccccc2)c2ccccc2)cc1	inactive	29.6 µM (active)		inactive	18.7 µM (active)		
CC#CCn1c(N2CCC[C@@H](N)C2)nc2c1c(=O)n(Cc1nc(C)c3ccccc3n1)c(=O)n2C	inactive		inactive	2.96 µM (active)	inactive	inactive	inactive
CCOC1OC(=O)C[C@H]1NC(=O)[C@@H]1CCCN1C(=O)[C@@H](NC(=O)c1ccc(N)c(Cl)c1)C(C)(C)C (some centres undefined)	inactive	inactive	inactive		18.7 µM (active)	20.9 µM (active)	4.69 µM (active)
CC(C)OC(=O)CCCC=CC[C@@H]1[C@H](C=C[C@@H](O)COc2cccc(C(F)(F)F)c2)[C@H](O)C[C@@H]1O	29.6 µM (active)	14.8 µM (active)		20.9 µM (active)	inactive		inactive
CCc1ccc(C=C2SC(=S)NC2=O)cc1	inactive	inactive	inactive	inactive			
CN(C)CCC=C1c2ccccc2COc2ccc(CC(=O)O)cc21	inactive		inactive	inactive	inactive	inactive	inactive
CC[C@H]1OC(=O)[C@H](C)[C@@H](O[C@H]2C[C@@](C)(OC)[C@@H](O)[C@H](C)O2)[C@H](C)[C@@H](O[C@@H]2O[C@H](C)C[C@H](N(C)C)[C@@H]2O)[C@](C)(O)C[C@@H](C)CN(C)[C@H](C)[C@@H](O)[C@]1(C)O	inactive		inactive	inactive	inactive	inactive	inactive
C[C@H]1[C@H](NC(=O)C(=NOC(C)(C)C(=O)O)c2csc(N)n2)C(=O)N1S(=O)(=O)O	inactive	inactive	inactive		inactive	inactive	inactive
CC1(C)O[C@H]2C[C@@H]3[C@H]4CCC5=CC(=O)C=C[C@]5(C)[C@@]4(F)[C@@H](O)C[C@]3(C)[C@]2(C(=O)CO)O1	inactive		inactive			0.0037 µM (active)	inactive
OC[C@H]1O[C@@H](n2cnc3c2NC=NC[C@@H]3O)C[C@H]1O	inactive	inactive			inactive	inactive	14.8 µM (active)
CC1(C)CCC[C@@]2(C)[C@@H]1CC[C@@]1(C)OC(=O)C[C@H]21	14.8 µM (active)	inactive	inactive	inactive			inactive
CCOC(=O)O[C@]1(C(=O)OCCl)CC[C@@H]2[C@H]3CCC4=CC(=O)C=C[C@]4(C)[C@@H]3[C@@H](O)C[C@@]21C	inactive	inactive	inactive	0.0372 µM (active)	inactive		inactive
O=C(Nc1cc(Cl)cc2c1[nH]c1cnccc12)c1cccnc1	1.87 µM (active)	4.18 µM (active)	10.5 µM (active)	13.2 µM (active)	inactive	inactive	inactive
